Experimental data from PubChem BioAssay (Tox21).
Several values for one entry are separate records, joined by “and”; a condition that tells them apart may be missing. Equal values may be shown once. Inconclusive results are not listed. More than one record can exist for a structure, and the calls need not agree. Activity calls are given as the source filed them. Unless noted, the call rests on the fitted dose curve; in most records, active means well fitted curve in the direction sought with a large enough effect in the repeat runs; inconclusive means weak or mixed curves; inactive means no such curve, though single readings can be large; an effect the other way counts as inactive or inconclusive.

Tests used:
[1] = qHTS assay for small molecule agonists of the p53 signaling pathway (AID 651631; calls by dose curve; further: nearly all actives have a fitted effect of over 15% in size)
How it was run: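 p53RE-bla HCT-116 cells; compounds 16 h, 37 °C; LiveBLAzer B/G FRET substrate 2 h RT; fluorescence intensity read-out, qHTS format.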

[2] = qHTS assay for small molecules that induce genotoxicity in human embryonic kidney cells expressing luciferase-tagged ATAD5 (AID 651632); further: nearly all actives have a fitted effect of over 15% in size
How it was run: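 HEK293T cells carrying luciferase-tagged ATAD5 were given compound or DMSO vehicle and incubated 16 hr at 37C, 5% CO2. Luciferase activity was read after 30 min at room temperature with Amplite; a rise signals genotoxic stress.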

[3] = qHTS assay for small molecule agonists of the p53 signaling pathway - cell viability (AID 651633; calls by dose curve; further: nearly all actives have a fitted effect of over 30% in size; further: potency means the concentration at half of the fitted maximal effect)
How it was run: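 p53RE-bla cells were treated with compound for 16 hours at 37 C. Cytotoxicity was then measured as CellTiter-Glo luminescence after 30 min at room temperature.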

[4] = qHTS assay for small molecules that induce genotoxicity in human embryonic kidney cells expressing luciferase-tagged ATAD5 - cell viability (AID 651634; calls by dose curve; further: nearly all actives have a fitted effect of over 25% in size; further: potency means the concentration at half of the fitted maximal effect)
How it was run: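 HEK293T cells carrying luciferase-tagged ATAD5, 2,000 cells/well, exposed to compound for 15.5 hr at 37C. Viability read as live-cell protease activity by CellTiter-Fluor fluorescence after 30 min at 37C.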

[5] = qHTS assay for small molecule disruptors of the mitochondrial membrane potential - cell viability (AID 720634; calls by dose curve;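 further: human HepG2 liver cancer cells; series mostly up to about 83 µM; nearly all actives have a fitted effect of over 20% in size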)
How it was run: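 HepG2 cells, 2,000 per well, attached overnight, then treated 1 hr at 37 C, 5% CO2. Viability read as ATP by CellTiter-Glo luminescence after 30 min at room temperature. Read in the same wells as the m-MPI membrane-potential dye assay.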

[6] = qHTS assay for small molecule disruptors of the mitochondrial membrane potential (AID 720635); further: potency means the concentration at half of the fitted maximal effect
How it was run: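 HepG2 cells exposed to compound 1 hr at 37C, then Mito-MPS dye 30 min. Ratio read of aggregate (540/590 nm) versus monomer (490/535 nm) fluorescence.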

[7] = qHTS assay to test for compound auto fluorescence at 535 nm (green) in HepG2 cells (AID 720675)
[8] = qHTS assay to test for compound auto fluorescence at 460 nm (blue) in HEK293 cells (AID 720678)
How it was run: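 HEK293 cells (2,000 per well, medium with 10% dialyzed FBS) attached for 4-5 hr at 37C, then received compound and stood overnight at 37C, 5% CO2. Blue fluorescence was read at Ex/Em 405/460 nm and expressed relative to triamterene.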

[9] = qHTS assay to test for compound auto fluorescence at 590 nm (red) in HEK293 cells (AID 720679)
How it was run: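 HEK293 cells (2,000/well, medium with 10% dialyzed FBS) attached for 4-5 hr at 37C, received 23 nL compound and were incubated overnight at 37C, 5% CO2. Red fluorescence was then read at 540/590nm Ex/Em, referenced to Rose Bengal sodium.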

[10] = qHTS assay to test for compound auto fluorescence at 535 nm (green) in HEK293 cells (AID 720680)
[11] = qHTS assay to test for compound auto fluorescence at 460 nm (blue) in HEK293 cell free culture (AID 720681)
How it was run: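 Compounds were added to cell-free DMEM with 10% FBS and fluorescence read directly. The blue channel used 405 nm excitation and 460 nm emission, with triamterene as the reference fluorophore.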

[12] = qHTS assay to test for compound auto fluorescence at 535 nm (green) in HEK293 cell free culture (AID 720682)
How it was run: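 Cell-free medium (DMEM, 10% FBS) receives compound or DMSO by pintool. Plate read directly at Ex 485/Em 535 nm. Signal converted to fluorescein equivalency.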

[13] = qHTS assay to test for compound auto fluorescence at 590 nm (red) in HEK293 cell free culture (AID 720683)
How it was run: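 Cell-free wells of DMEM with 10% FBS received compound, and intrinsic fluorescence was read at excitation/emission 540/590 nm. Values expressed as equivalence to Rose Bengal sodium.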

[14] = qHTS assay to test for compound auto fluorescence at 590 nm (red) in HepG2 cell free culture (AID 720684)
How it was run: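 Compound was pinned into wells holding MEM with 10% FBS and no cells, and red fluorescence was read at Ex/Em 540/590 nm. Signal is expressed as auto fluorescence equivalency relative to Rose Bengal sodium.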

[15] = qHTS assay to test for compound auto fluorescence at 460 nm (blue) in HepG2 cell free culture (AID 720685)
How it was run: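 Compound (23 nL) or DMSO pinned into cell-free MEM with 10% FBS; blue fluorescence read at 405/460 nm excitation/emission, expressed as auto-fluorescence equivalency to triamterene.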

[16] = qHTS assay to test for compound auto fluorescence at 535 nm (green) in HepG2 cell free culture (AID 720686)
[17] = qHTS assay to test for compound auto fluorescence at 460 nm (blue) in HepG2 cells (AID 720687)
How it was run: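 HepG2 cells in MEM with 10% FBS, attached overnight at 37 C, were exposed to compound or DMSO for 1 hr at 37 C, 5% CO2. Blue fluorescence was read at 405/460 nm, with triamterene as reference fluorophore.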

[18] = qHTS assay to test for compound auto fluorescence at 590 nm (red) in HepG2 cells (AID 720674)
How it was run: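 Seeding: 2,000 HepG2 cells/well, MEM/10% FBS, overnight 37 C. Dosing: compound vs DMSO. Incubation: 1 hr, 37 C, 5% CO2. Read: fluorescence 540 ex/590 em, Rose Bengal sodium as red reference.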

[19] = target: Glucocorticoid receptor (Homo sapiens) (UniProt P04150); test: qHTS assay to identify small molecule agonists of the glucocorticoid receptor (GR) signaling pathway (AID 720691; active means well fitted activation curve with a large enough effect in the signal ratio in the repeat runs, not every such curve was filed as active; the % refers to the signal ratio)
How it was run: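 GR-bla HeLa cells carrying a GRE-driven beta-lactamase reporter, exposed to compounds for 18 h at 37 C. Reporter activation read as fluorescence after 2 h with LiveBLAzer B/G FRET substrate at room temperature.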

[20] = target: Glucocorticoid receptor (Homo sapiens) (UniProt P04150); test: qHTS assay to identify small molecule antagonists of the glucocorticoid receptor (GR) signaling pathway (AID 720692; active means well fitted inhibition curve with a large enough effect in the signal ratio in the repeat runs, not every such curve was filed as active; the % refers to the signal ratio)
How it was run: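 GR-bla HeLa cells carrying a GRE-driven beta-lactamase reporter received compound after 4 h plating, then dexamethasone (5 nM final). After 18 h at 37C, the FRET substrate was loaded for 2 h at room temperature and fluorescence read.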

Measured: Potency

Sequence of Glucocorticoid receptor (Homo sapiens) (P04150 whole entry, looked up): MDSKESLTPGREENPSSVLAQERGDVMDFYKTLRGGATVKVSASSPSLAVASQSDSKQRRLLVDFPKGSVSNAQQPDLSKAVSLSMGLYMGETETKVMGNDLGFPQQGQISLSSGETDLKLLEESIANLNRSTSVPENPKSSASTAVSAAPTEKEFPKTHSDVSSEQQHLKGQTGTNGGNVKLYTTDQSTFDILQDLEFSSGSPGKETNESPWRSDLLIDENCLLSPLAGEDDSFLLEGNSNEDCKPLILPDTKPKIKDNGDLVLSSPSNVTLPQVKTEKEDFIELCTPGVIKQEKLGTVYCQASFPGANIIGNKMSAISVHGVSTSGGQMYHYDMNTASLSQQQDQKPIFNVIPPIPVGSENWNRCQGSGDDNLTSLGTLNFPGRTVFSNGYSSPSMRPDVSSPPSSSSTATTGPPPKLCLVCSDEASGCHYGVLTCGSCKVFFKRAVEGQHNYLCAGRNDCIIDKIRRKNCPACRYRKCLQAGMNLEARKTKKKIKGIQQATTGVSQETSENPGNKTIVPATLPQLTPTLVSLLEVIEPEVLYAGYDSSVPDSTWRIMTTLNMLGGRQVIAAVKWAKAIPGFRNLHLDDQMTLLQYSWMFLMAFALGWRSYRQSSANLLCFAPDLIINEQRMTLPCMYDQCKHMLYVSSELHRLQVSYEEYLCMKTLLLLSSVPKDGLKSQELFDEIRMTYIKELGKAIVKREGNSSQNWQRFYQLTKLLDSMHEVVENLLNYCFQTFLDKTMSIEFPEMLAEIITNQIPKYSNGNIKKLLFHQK

CN(C)P(=O)(N(C)C)N(C)C
not listed: [18] | [19] | [20]
inactive: all other assays above

c1ccc(C2CO2)cc1 (configuration not stated)
not listed: [1]
inactive: all other assays above

[CH3][Sn]([Cl])([Cl])[Cl]
not listed: [14] | [18]
inactive: all other assays above

Oc1ccc(Cl)cc1Cl
active: [6] 30.4 µM and 27.3 µM
not listed: [14] | [18]
inactive: all other assays above

Cc1cc(Cl)ccc1N=CN(C)C
not listed: [1] | [19] | [20]
inactive: all other assays above

CC[n+]1c(-c2ccccc2)c2cc(N)ccc2c2ccc(N)cc21
9.44 µM (active) and inactive: [3]
active: [4] 23.7 µM and 54.2 µM | [6] 2.21 µM
not listed: [1] | [19] | [20]
inactive: all other assays above

S=c1[nH]c2ccccc2[nH]1
not listed: [2]
inactive: all other assays above

CC(C)Nc1nc(Cl)nc(NC(C)C)n1
not listed: [6] | [19] | [20]
inactive: all other assays above
